Our source for the composite z-score and z-score values is PubChem BioAssay.

Structures are written as SMILES. Activity calls are given as the source filed them.

Experiment [1] in a line: binders of probe aFSTL3 on microarray, primary screen, stem cell growth factor project, biochemical, small-molecule microarray, fluorescence 635/667 (AID 1064).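 Further: measures binding of the biotinylated anti-FSTL3 antibody to printed compounds.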 Particulars: higher = more signal.
Experiment [2] can be described thus: binders from COS7 lysate, DM2A8 probe, primary screen, torsin A project, cell lysate, small-molecule microarray, fluorescence 635/667 (AID 1065). Particulars: higher = more signal, COS7 lysate expressing mutant human TOR1A.
Experiment [3] in a line: binders of probe aFGF2 on microarray, primary screen, stem cell growth factor project, biochemical, small-molecule microarray, fluorescence 635/667 (AID 1067).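 Further: measures binding of biotinylated aFGF2 protein to printed compounds on slides; z-score merges feature fluorescence and signal-to-noise across triplicate slides.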 Particulars: higher = more signal.
A short description of experiment [4]: binders of probe aFGF10 on microarray, primary screen, stem cell growth factor project, biochemical, small-molecule microarray, fluorescence 635/667 (AID 1071).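 Further: score merges 667 nm spot intensity and signal to noise from triplicate slides.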 Particulars: higher = more signal.
In experiment [5] the target is Neurogenic locus notch homolog protein 2 (Homo sapiens) (UniProt Q04721). Kind of experiment: Notch2 binders on small-molecule microarrays, primary screen, biochemical, small-molecule microarray, 635 nm fluorescence, stem cell growth factors (AID 1073). Particulars: Notch2 binding, higher = more signal.
The target in experiment [6] is Pro-neuregulin-1, membrane-bound isoform (Homo sapiens) (UniProt Q02297). Kind of experiment: NRG1 binders on small-molecule microarrays, primary screen, psychiatric disease protein project, biochemical, small-molecule microarray, fluorescence 635/667 (AID 1075).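 Further: score combines 667 nm spot fluorescence with signal to noise.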 Particulars: NRG1 binding, 635 nm fluorescence, higher = more signal.
Experiment [7] concerns Neuregulin-1 EGF-like domain. The experiment can be described thus: binders of neuregulin-1 EGF-like domain, primary screen, biochemical, small-molecule microarray, 635 nm fluorescence (AID 1081).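 Further: binding of the protein to compounds printed on small-molecule microarray slides.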 The note with it: small-molecule microarray binding, higher = more signal.
Experiment [8] in a line: FRG1 promoter luciferase signal modulators, primary screen, FRG1 inhibition for FSHD, cell-based, C2C12 myotubes, firefly/Renilla luciferase, luminescence (AID 1084). The note with it: higher = more signal, called active from +8 up or from −8 down.
Experiment [9] can be described thus: binders of probe aFST on microarray, primary screen, stem cell growth factor project, biochemical, small-molecule microarray, fluorescence 635/667 (AID 1086).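 Further: score merges 667 nm fluorescence with signal-to-noise of each printed compound spot.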 Particulars: higher = more signal.
Experiment [10] is described as follows: binders of probe aHhip on microarray, primary screen, stem cell growth factor project, biochemical, small-molecule microarray, fluorescence 635/667 (AID 1087).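 Further: score merges spot fluorescence at 667nm with spot signal to noise ratio.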 The note with it: higher = more signal.
In experiment [11] the test system is PRMT1 (protein arginine N-methyltransferase 1). Kind of experiment: PRMT1 binders on small-molecule microarrays, primary screen, biochemical, small-molecule microarray, 635 nm fluorescence (AID 1088).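 Further: binding of Prmt1 protein to compounds spotted on small-molecule microarray slides.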 Particulars: small-molecule microarray binding, higher = more signal.
The nature of experiment [12]: yeast growth modulation, basal conditions, primary screen, YJM789 clinical isolate, OD600, 24 h (AID 1089).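 Further: growth of clinical yeast isolate S. cerevisiae YJM 789 seeded 1000 cells per well; test concentration not given here.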 Particulars: S. cerevisiae YJM789 growth, higher = more signal, called active from +8 up or from −8 down.
The nature of experiment [13]: fission yeast growth modulation, primary screen, strain 972, OD600, 24 h, no modulator (AID 1090).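 Further: basal condition with compound alone and no growth modifier present; test concentration not given here.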 Particulars: S. pombe 972 growth, higher = more signal, called active from +8 up or from −8 down.
A short description of experiment [14]: S. cerevisiae growth modulation with rapamycin, primary screen, strain BY4716, OD600, 96 h (AID 1091). Further: test concentration not given here. Particulars: higher = more signal, called active from +8 up or from −8 down.
Experiment [15] concerns the target Torsin-1A-interacting protein 2 (Homo sapiens) (UniProt Q8NFQ8). Kind of experiment: LULL1 binders on small-molecule microarray, primary screen, cell lysate, human LULL1 lysate, 635/667 nm fluorescence (AID 1092).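 Further: probe is lysate of COS7 cells overexpressing human LULL1; score merges per-feature 667 nm fluorescence with signal-to-noise.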 The note with it: hLULL1 lysate binding, 635 nm fluorescence, higher = more signal.
Experiment [16] can be described thus: E. coli growth modulation, two-sided OD650, primary screen, E. coli filamentation project, strain DRC41, 24 h (AID 1093).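 Further: MC1000 strain lacking acrAB efflux and sulA so SOS filamentation is blocked; test concentration not given here.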 Particulars: OD650, 24 h, higher = more signal, called active from +8 up or from −8 down.
Experiment [17] in a line: small-molecule microarray binders of probe aLefty2, primary screen, biochemical, biotinylated probe, 635/667 nm fluorescence (AID 1094).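 Further: score merges spot fluorescence near 667 nm with spot signal-to-noise ratio.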 Particulars: higher = more signal.
Experiment [18] relates to Noggin (protein binding on small-molecule microarray). Kind of experiment: Noggin binders on small-molecule microarray, primary screen, biochemical, 635/667 nm fluorescence (AID 1095).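 Further: score merges 667 nm feature fluorescence with signal to noise over triplicate slides.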 The note with it: 635 nm fluorescence, higher = more signal.
Experiment [19] concerns the target Neurogenic locus notch homolog protein 3 (Homo sapiens) (UniProt Q9UM47). The experiment can be described thus: NOTCH3 binders on small-molecule microarray, primary screen, biochemical, 635/667 nm fluorescence (AID 1096). Particulars: NOTCH3 binding, 635 nm fluorescence, higher = more signal.
A short description of experiment [20]: small-molecule microarray binders of probe aEGFR, primary screen, biochemical, biotinylated probe, 635/667 nm fluorescence (AID 1097).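 Further: probe is a biotinylated anti-EGFR antibody binding compounds printed on slides; score combines fluorescence near 667 nm and signal to noise of each spot.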 The note with it: higher = more signal.

Sequence of Neurogenic locus notch homolog protein 2 (Homo sapiens) (Q04721 whole entry, looked up, canonical isoform): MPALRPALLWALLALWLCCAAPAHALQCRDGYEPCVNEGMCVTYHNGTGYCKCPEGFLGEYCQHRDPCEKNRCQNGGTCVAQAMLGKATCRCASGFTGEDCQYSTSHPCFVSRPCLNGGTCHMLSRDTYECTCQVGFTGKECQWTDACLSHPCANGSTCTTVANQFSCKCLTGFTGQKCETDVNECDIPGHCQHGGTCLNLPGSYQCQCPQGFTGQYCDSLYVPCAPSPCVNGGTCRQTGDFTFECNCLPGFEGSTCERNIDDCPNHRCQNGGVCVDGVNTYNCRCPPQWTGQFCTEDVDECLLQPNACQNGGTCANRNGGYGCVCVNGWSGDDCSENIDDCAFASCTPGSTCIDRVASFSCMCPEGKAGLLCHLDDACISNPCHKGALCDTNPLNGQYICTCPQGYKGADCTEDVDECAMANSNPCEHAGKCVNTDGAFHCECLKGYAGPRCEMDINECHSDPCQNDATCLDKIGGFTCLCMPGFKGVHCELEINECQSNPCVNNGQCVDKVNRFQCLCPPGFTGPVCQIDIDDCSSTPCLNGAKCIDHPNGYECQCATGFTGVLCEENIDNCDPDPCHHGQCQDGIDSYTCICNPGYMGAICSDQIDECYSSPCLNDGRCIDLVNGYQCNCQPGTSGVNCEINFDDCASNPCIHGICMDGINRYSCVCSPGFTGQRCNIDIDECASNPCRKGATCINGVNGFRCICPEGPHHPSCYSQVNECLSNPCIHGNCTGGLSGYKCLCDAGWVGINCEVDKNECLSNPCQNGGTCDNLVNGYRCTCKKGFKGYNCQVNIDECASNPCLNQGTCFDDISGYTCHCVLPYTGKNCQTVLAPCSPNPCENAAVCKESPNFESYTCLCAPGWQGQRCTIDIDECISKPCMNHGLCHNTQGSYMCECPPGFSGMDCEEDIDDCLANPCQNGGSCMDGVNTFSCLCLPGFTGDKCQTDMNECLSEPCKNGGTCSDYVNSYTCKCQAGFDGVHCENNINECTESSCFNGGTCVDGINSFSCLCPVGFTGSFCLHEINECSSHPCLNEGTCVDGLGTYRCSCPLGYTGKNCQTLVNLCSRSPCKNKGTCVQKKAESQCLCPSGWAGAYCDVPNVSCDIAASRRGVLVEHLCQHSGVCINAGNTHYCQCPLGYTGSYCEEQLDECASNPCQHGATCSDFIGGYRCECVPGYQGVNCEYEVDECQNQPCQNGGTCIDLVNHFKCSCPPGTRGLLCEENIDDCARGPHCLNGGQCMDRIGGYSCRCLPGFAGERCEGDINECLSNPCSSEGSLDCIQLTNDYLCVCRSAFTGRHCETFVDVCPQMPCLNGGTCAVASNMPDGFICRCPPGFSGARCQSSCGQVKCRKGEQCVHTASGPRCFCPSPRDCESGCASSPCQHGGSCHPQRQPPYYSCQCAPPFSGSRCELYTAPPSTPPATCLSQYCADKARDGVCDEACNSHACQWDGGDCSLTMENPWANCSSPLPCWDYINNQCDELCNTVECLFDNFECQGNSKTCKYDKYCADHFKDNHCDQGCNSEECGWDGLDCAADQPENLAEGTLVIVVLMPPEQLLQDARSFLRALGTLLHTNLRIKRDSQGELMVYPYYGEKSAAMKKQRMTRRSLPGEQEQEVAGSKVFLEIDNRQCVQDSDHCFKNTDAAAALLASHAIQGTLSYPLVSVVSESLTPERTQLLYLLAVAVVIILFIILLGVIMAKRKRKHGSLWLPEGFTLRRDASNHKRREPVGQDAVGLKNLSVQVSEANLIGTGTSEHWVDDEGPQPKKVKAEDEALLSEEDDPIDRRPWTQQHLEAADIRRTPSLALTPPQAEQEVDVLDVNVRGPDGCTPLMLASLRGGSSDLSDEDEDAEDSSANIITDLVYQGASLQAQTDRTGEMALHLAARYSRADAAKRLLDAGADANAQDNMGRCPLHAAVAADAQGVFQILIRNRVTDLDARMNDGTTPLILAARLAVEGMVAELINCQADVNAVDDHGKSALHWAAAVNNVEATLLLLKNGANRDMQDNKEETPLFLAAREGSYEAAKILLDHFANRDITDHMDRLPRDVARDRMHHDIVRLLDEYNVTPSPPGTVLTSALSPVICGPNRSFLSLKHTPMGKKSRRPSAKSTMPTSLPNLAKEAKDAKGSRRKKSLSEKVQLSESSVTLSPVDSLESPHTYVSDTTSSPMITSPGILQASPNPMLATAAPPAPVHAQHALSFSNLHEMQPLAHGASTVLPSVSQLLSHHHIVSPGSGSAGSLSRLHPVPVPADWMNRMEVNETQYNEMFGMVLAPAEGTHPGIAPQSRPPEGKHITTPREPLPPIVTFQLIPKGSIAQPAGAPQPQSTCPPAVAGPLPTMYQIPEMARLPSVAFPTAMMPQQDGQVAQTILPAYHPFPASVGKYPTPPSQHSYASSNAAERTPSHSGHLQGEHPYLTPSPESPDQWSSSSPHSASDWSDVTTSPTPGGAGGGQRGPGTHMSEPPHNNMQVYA
Sequence of Neurogenic locus notch homolog protein 3 (Homo sapiens) (Q9UM47 whole entry, looked up): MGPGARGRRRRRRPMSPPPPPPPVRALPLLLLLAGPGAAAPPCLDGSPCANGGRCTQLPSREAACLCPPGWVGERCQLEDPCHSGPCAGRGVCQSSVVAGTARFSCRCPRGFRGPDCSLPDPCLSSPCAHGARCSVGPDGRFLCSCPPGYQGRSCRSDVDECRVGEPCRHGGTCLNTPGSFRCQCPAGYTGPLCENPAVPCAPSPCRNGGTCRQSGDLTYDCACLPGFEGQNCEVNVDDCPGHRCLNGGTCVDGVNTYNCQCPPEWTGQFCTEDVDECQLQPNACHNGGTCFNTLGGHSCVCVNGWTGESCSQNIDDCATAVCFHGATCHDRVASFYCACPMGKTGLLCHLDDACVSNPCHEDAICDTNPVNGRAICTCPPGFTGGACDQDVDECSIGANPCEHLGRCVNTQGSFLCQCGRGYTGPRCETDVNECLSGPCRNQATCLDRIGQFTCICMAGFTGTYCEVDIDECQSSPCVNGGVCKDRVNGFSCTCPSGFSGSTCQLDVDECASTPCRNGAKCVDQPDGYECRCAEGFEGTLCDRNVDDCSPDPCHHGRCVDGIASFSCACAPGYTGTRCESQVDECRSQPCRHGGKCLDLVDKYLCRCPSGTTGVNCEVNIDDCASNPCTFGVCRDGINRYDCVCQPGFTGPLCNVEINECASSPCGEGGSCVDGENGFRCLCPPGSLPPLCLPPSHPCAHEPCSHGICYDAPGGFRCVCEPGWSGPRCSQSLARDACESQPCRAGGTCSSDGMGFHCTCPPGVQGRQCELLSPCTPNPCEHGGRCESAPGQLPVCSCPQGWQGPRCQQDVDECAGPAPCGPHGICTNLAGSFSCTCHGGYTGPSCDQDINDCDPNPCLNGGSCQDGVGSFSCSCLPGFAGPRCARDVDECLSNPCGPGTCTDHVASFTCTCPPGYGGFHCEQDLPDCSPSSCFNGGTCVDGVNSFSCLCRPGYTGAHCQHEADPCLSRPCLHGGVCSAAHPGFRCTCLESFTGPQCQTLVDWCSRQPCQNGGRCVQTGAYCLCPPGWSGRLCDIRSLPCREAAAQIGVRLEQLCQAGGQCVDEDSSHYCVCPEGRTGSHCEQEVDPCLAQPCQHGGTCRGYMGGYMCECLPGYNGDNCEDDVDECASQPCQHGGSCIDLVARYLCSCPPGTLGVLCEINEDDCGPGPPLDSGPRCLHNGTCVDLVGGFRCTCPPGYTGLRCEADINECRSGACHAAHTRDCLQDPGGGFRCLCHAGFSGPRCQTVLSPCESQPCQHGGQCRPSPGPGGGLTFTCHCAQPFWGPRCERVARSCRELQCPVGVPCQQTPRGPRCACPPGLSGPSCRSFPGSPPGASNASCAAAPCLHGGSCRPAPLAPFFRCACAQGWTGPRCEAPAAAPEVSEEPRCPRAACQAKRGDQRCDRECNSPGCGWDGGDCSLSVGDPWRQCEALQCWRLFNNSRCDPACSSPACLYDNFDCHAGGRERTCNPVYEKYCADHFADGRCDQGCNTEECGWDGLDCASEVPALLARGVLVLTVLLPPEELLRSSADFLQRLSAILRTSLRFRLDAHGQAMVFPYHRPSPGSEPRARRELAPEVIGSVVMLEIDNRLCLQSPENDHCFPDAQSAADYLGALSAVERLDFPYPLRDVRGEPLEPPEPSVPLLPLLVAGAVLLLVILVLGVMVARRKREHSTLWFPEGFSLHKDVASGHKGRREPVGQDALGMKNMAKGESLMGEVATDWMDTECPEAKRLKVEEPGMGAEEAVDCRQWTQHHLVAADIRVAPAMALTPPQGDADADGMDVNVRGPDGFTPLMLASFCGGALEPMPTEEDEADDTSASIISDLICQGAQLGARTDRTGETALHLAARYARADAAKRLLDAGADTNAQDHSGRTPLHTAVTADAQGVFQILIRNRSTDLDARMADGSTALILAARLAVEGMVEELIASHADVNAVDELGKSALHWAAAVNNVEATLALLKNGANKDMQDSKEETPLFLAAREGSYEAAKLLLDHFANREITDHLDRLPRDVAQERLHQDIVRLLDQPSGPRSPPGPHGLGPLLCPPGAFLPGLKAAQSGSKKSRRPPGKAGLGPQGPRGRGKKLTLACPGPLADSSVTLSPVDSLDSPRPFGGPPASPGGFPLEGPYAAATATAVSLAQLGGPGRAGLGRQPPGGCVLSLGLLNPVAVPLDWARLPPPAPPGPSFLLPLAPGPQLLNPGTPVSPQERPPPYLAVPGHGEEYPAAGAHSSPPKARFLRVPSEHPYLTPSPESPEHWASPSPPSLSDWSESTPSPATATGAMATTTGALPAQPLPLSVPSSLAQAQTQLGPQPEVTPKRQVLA

Turning to `CCCCC(CC)C(O)C1C=CC2C(=O)N(c3ccccc3)C(=O)C2N1Nc1ccccc1F` (stereo not given), the composite z-score in experiment [1] is 0.0758; in [2] it was 0.39; in experiment [3] it was 0.151; in [4] it was 0.972; in experiment [5], 1.54; in experiment [6], -0.144. For the same molecule, the composite z-score in [7] was 1.21; in experiment [9], 0.727; in experiment [10], -0.123; in experiment [11] it was 1.53; in experiment [15], 2.64; in experiment [17], 0.222. For the same molecule, the figures for the composite z-score in [18], in experiment [19] and in experiment [20] were 0.0782, 0.822 and -0.162, respectively. Besides, the z-score is 0.39 (inactive) in [8]; -0.802 (inactive) in experiment [12]; 1.53 (inactive) in experiment [13]; 0.314 (inactive) in [14]; 0.379 (inactive) in experiment [16].
For `COC(=O)[C@@]1(Cc2ccc(F)cc2)[C@H]2c3cc(C(=O)N(C)C)n(CCc4ccc(OC)c(Br)c4)c3C[C@H]2CN1C(=O)c1ccccc1`, the composite z-score is 0.859 in [1]; -0.694 in [2]; 0.361 in [3]; 0.675 in experiment [4]; 0.716 in experiment [5]; 0.988 in [6]. The composite z-score was 1.29 in [7]; 1.48 in experiment [9]; 0.424 in [10]; -0.0641 in experiment [11]; 2.52 in experiment [15]; 0.768 in [17]. Moreover, the composite z-score in experiment [18] amounted to 0.716; in experiment [19], 0.346; in experiment [20] it was 0.557. Besides, the z-score in experiment [8] was 3.92 (inactive); in [12] it was -0.309 (inactive); in [13], -1.09 (inactive); in experiment [14] it was -0.122 (inactive); in experiment [16] it was -1.29 (inactive).
With `CC(C)(C)OC(=O)CC[C@@]1(C(=O)NCC(O)CO)N=C(c2ccc(OCCCO)cc2)O[C@@H]1c1ccccc1CN=[N+]=[N-]` (stereo not given in full), the composite z-score was 0.316 in experiment [1]; 1.86 in experiment [2]; -0.0249 in [3]; 0.426 in [4]; 1.49 in experiment [5]; 1.01 in experiment [6]. The composite z-score in experiment [7] was 1.48; in experiment [9] it was 0.544; in [10], -0.0994; in experiment [11], 0.782; in [15] it was 2.89; in experiment [17], -0.0691. For the same molecule, the results for the composite z-score in experiment [18], in experiment [19] and in experiment [20] were 0.153, 0.558 and -0.0229, respectively. For the same molecule, the z-score in experiment [8] is 3.3 (inactive); in [12] it was -0.614 (inactive); in [13], 0.0076 (inactive); in [14], -0.753 (inactive); in experiment [16], 0.188 (inactive).
Turning to `C=CCC(OC(C)=O)[C@@H]1[C@@H](N(Cc2cc3ccccc3o2)C(=O)Cc2ccc(F)cc2)c2cc(OCCCO)ccc2N1C(=O)Cc1ccc2ccccc2c1` (stereo not given in full), the composite z-score in experiment [1] is -0.367; in experiment [2], -0.804; in [3], -0.017; in [4] it was -0.469; in experiment [5] it was -0.665; in [6], -0.436. The composite z-score was 0.112 in experiment [7]; 0.0652 in [9]; -0.306 in [10]; -0.241 in experiment [11]; 0.426 in [15]; -0.0736 in experiment [17]. The composite z-score in experiment [18] was 0.129; in experiment [19] it was -0.413; in experiment [20] it was -0.185. The z-score in [8] is -1.47 (inactive); in [12], -0.689 (inactive); in experiment [13], -0.761 (inactive); in experiment [14], -0.36 (inactive); in experiment [16], -1.16 (inactive).
As for `COC(=O)[C@@]1(Cc2ccc(F)cc2)[C@H]2c3cc(C(=O)N(C)C)n(Cc4ccc(OC(F)(F)F)cc4)c3C[C@H]2CN1C(=O)c1ccccc1`, the composite z-score in experiment [1] was -0.252; in experiment [2], 0.34; in experiment [3], -0.12; in experiment [4] it was 0.369; in [5], 0.708; in experiment [6], 0.109. Moreover, the composite z-score in experiment [7] was 0.429; in [9], 0.402; in [10], -0.305; in experiment [11], -1.21; in experiment [15] it was 0.841; in experiment [17], -0.0623. Also, the composite z-score in experiment [18] was 0.149; in experiment [19] it was -0.0482; in experiment [20], 0.114. Moreover, the z-score in experiment [8] is 0.306 (inactive); in experiment [12], 0.784 (inactive); in experiment [13], 1.13 (inactive); in experiment [14], 1 (inactive); in experiment [16], -0.623 (inactive).
